# High-throughput results as filed in PubChem.
# KB-V1 MDR tox: KB-V1 MDR subline cytotoxicity | AID 1347076 | Potency, µM (series often up to 46.1 µM), hits mostly cytotoxic | 400,000 tested, 3.4% active | KB-V1 MDR cells viability, CellTiter-Glo, 72 h; note: potency is the fitted concentration of half-maximal effect; % is set by controls: 0 for no effect and ±100 for the full control effect; nearly all actives have a fitted effect of over 60% in size
#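 Luminescent ATP read-out (CellTiter-Glo, 10 min) measures survival of drug-selected KB-V1 MDR cells after 72 h, 37 degrees C compound exposure. Medium: phenol-red-free DMEM, 10% FBS. Values from fitted concentration-response curves.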
# SW480 rerep: DNA re-replication induction in SW480 cells; SW480 DNA re-replication, Hoechst DNA content imaging, 48 h; Potency, µM (series often up to 46.1 µM), without a hit: at the highest dose re-replication activation, actives largely listed as activators; AID 624297; 340,000 tested, 1.8% active; note: potency is the fitted concentration of half-maximal effect; % of control where 0% means no effect; nearly all actives have a fitted effect of over 55% in size
#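 First, 250 cells per well were seeded. Next, compound or vehicle (23 nL) was pinned in, plates sat 48 hr at 37 C. Finally Hoechst was added for 40 min before fluorescence scanning.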
# S-ASM inh: inhibitors of human secretory acid sphingomyelinase; placental ASM, HMU-PC fluorogenic substrate, 60 min; Potency, µM (titrated, usually from 57.5 µM), for the others: at the highest dose activity change, negative = inhibition, hits mostly inhibitors; 340,000 tested, 0.006% active; AID 504937; note: potency is the fitted concentration of half-maximal effect
# Target sequence (P17405 47-631 limits assumed): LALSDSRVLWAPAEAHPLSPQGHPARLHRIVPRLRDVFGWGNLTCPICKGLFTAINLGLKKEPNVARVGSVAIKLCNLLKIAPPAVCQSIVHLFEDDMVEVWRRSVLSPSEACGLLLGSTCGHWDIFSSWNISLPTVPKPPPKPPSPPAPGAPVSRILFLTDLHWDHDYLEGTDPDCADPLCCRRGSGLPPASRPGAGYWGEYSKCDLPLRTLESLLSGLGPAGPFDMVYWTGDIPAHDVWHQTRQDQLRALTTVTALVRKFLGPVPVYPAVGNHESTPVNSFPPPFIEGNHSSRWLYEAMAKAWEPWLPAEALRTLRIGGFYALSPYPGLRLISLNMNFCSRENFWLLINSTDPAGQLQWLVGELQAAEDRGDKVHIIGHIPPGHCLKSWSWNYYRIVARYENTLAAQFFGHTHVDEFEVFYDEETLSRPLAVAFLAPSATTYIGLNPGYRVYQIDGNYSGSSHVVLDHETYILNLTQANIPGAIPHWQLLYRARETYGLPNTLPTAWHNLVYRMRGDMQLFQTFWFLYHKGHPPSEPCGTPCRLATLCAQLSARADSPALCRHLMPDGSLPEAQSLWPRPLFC
#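 Fluorogenic HMU-PC substrate (9 uM final) is turned over by placental ASM in 60 min at 37 C after a 10 min compound preincubation. Reaction ended by alkaline stop (pH 10), with fluorescence read at 386/447 nm.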
# Giardia killer: Giardia lamblia killing. 340,000 tested, 0.15% active. Giardia lamblia trophozoite viability. activity change, % at 7.66 µM, hits read low; in the data active = activity change below about -80%; inconclusive = between about -30% and that limit;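 note: parasites exposed to compound for two days anaerobically before the ATP read; % is set by controls: 0 for no effect and ±100 for the full control effect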
#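 Luminescence from cellular ATP indicates surviving trophozoites (100 cells/well) following 48 hrs anaerobic compound treatment at 37 deg C; signal develops 15-30 min at room temperature.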
# MCF10A rerep: DNA re-replication induction in MCF 10a cells | 350,000 tested, 2.9% active | Potency, µM (top dose mostly 46.1 µM), for the others: at the top dose activity, positive = re-replication, hits mostly activators | MCF 10A DNA re-replication, Hoechst nuclear intensity, 48 h | AID 624296; note: potency is the fitted concentration of half-maximal effect; % of control where 0% means no effect; nearly all actives have a fitted effect of over 50% in size
# KB-3-1 tox: kills parental KB-3-1 adenocarcinoma cells; KB-3-1 viability, CellTiter-Glo ATP luminescence, 72 h; Potency, µM (highest dose often 46.1 µM), hits mostly cytotoxic; 400,000 tested, 1.4% active; AID 1347075; note: potency is the fitted concentration of half-maximal effect; % is set by controls: 0 for no effect and ±100 for the full control effect; nearly all actives have a fitted effect of over 60% in size
#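 Viability of parental KB-3-1 cells, measured by CellTiter-Glo luminescence, followed a 72 h incubation at 37 °C with pinned compounds in phenol-red-free DMEM containing 10% FBS.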
# Active calls of the source: *; i = inactive; ? = inconclusive; nt = no result shown; [ ] = remark or other dose. Rows were chosen to be rich in hits. Some 6.9% of all compounds tested hit in one or more screens of this group. Unless noted, calls come from the whole dose curve; as a rule, active = well fitted curve in the direction sought with a large enough effect; inconclusive = small, poorly fitted or top-dose-only effect, or another doubt; inactive = no such curve, though single readings can be large; an effect the other way counts as inactive or inconclusive.
SMILES,KB-V1 MDR tox,SW480 rerep,S-ASM inh,Giardia killer,MCF10A rerep,KB-3-1 tox
CCOC(=O)N1CCN(C(=O)CS(=O)(=O)c2cn(Cc3ccccc3C)c3ccccc23)CC1,?,0%,-2%,-11,2%,i
COc1ccc(OC)c(C2C(C(=O)c3cc4ccccc4o3)=C(O)C(=O)N2c2cc(C)on2)c1 (centres undefined),3.7µM*,2%,2%,-28,8%,?
COc1cccc(N2CCN(c3ccc(S(=O)(=O)N4CCN(C)CC4)cc3[N+](=O)[O-])CC2)c1,?,10%,-12%,5,?,?
O=C1CC(c2nc3ccccc3[nH]2)CN1c1cccc(Cl)c1 (centres undefined),i,nt,nt,nt,nt,i
Cc1ccc(NC(=O)COc2ccccc2C(=O)Nc2ccccc2)cc1,i,nt,nt,nt,nt,i
COC(=O)c1cc(=O)n(Cc2ccc(OC)c(OC)c2)c(=Nc2ccc(F)cc2)s1,?,2%,-4%,-23,?,21µM*
Cc1ccc(/C=N/NC(=O)CN2CCN(S(=O)(=O)c3ccc(Br)cc3)CC2)s1,?,-2%,-1%,11,3%,i
COC(=O)c1ccccc1NC(=O)NC1CCCCC1,i,-13%,-1%,19,?,i
C=C1NN(CC2CC2)C(=O)N1c1ccc(OCc2ccccc2)cc1,i,nt,nt,nt,nt,i
CCn1c2ccccc2c2cc(/C(C)=N/O)ccc21,?,-3%,-10%,14,7%,?
OC(Cc1ccc2ccccc2n1)c1c(Cl)cccc1Cl (centres undefined),i,nt,nt,nt,nt,i
CC(=O)c1cccc(N=c2scc(-c3ccc(S(=O)(=O)N4CCOCC4)cc3)n2CCO)c1,5.8µM*,-1%,4%,-13,-2%,i
CCOc1ccc(N(CC(=O)Nc2ccccc2OC)S(=O)(=O)c2ccccc2)cc1,1µM*,2.3µM*,-1%,6,?,4.6µM*
O=C(NCC1CCCO1)c1coc2nc3ccccc3nc12 (centres undefined),?,11%,417%,17,21µM*,i
COc1ccccc1NC(=O)c1nnn(Cc2ccccc2)c1NC(=O)C(F)(F)F,21µM*,-4%,5%,2,15%,18µM*
COc1cc([N+](=O)[O-])ccc1N/C=C/C(=O)c1cccs1,3.3µM*,-2%,-2%,?,23%,5.2µM*
O=C(c1ccco1)N1N=C(c2ccco2)CC1c1ccc(Cl)cc1Cl (centres undefined),i,?,1%,-1,23µM*,?
CC1(C)OC(=O)C2(Cc3cc([N+](=O)[O-])ccc3N3CCCCC32)C(=O)O1 (centres undefined),i,nt,nt,-12,nt,i
Cc1cccc2cc(CN(Cc3ccccc3)C(=O)c3cccc(F)c3)c(Cl)nc12,18µM*,3.7µM*,-14%,9,?,i
COc1cccc(CN2c3ccccc3-c3nc(SCC(=O)Nc4cccc(C)c4)ncc3S2(=O)=O)c1,i,nt,nt,nt,nt,i
O=S(=O)(c1ccc(Cl)cc1)N1CCCC(c2nc(-c3ccc(F)cc3)no2)C1 (centres undefined),i,12%[9.22 µM],-5%,8,6%,i
CC1CN(C(=O)c2cc(Br)c(Br)s2)CC(C)O1 (centres undefined),i,5%,2%,-13,-5%,i
Cc1cnnn1-c1ccc(C(=O)CCl)cc1,i,?,6%,-9,29µM*,?
Cc1nn(-c2ccccc2)c(N2CCCC2)c1/C=N/NC(=S)Nc1ccc(F)cc1,i,5.8µM*,-4%,9,4%,?
COc1ccc(NC(=O)/C(=C\c2ccco2)NC(=O)c2ccco2)cc1,i,-22%,-4%,-6,-28%,i
SMILES,KB-V1 MDR tox,SW480 rerep,S-ASM inh,Giardia killer,MCF10A rerep,KB-3-1 tox
CN1C[C@@H]2C[C@H]1CN2c1cc2c(cc1F)c(=O)c(C(=O)O)cn2C1CC1,nt,-2%,nt,nt,1%,nt
CC(=O)C1(O)C(C)CC2C3CCC4CC(O)CCC4(C)C3=CCC21C (centres undefined),i,?,1%,-22,18µM*,i
Cc1ccc(Cl)cc1NC(=O)CSc1ccc(C(=O)O)cn1,?,nt,nt,nt,nt,i
COc1ccc(-c2nnc(NC(=O)c3ccc([N+](=O)[O-])o3)o2)c(OC)c1,?,16µM*,nt,-100*,8.2µM*,i
Cn1nc([N+](=O)[O-])nc1S(C)(=O)=O,?,9.2µM*,-4%,-12,5.8µM*,?
Oc1ccc(-c2csc(-c3c[nH]c4ccccc34)n2)c(O)c1,?,7%,-16%,-6,?,18µM*
Cc1ccc(Nc2cc(C(=O)NCCCN3CCOCC3)c3ccccc3n2)cc1C,i,?,1%,-2,10µM*,i
c1ccc(Nc2nc(-c3ccccc3)c(-c3ccccc3)s2)cc1,nt,nt,nt,-5,nt,nt
CCOCCCn1c(=N)c(C(=O)NCc2ccccc2)cc2c(=O)n3ccccc3nc21,i,nt,nt,nt,nt,i
CC(C)(C)C(=O)OCCNc1nc(-c2cccs2)nc2ccccc12,nt,nt,nt,-29,nt,nt
Cc1nn(Cc2ccc(C(=O)Nc3ccc(C(=O)OC(C)C)cc3)o2)c(C)c1Cl,23µM*,-1%,-3%,-7,?,i
CCc1noc(C)c1C(=O)NNC(=O)c1cc(OC)cc(OC)c1,i,-17%,2%,8,-1%,i
Cc1ccc(SC2=C[C@@]3(O)CC[C@@H](O)[C@@](Sc4ccc(C)cc4)(C2=O)[C@H]3O)cc1,16µM*,nt,nt,nt,nt,?
CCOc1ccc(NC(=O)c2cn(C)c(=O)c3cc(OC)c(OC)cc23)cc1,?,nt,nt,nt,nt,i
CCOc1ccccc1C1CC(=O)Nc2cc(OC)c(OC)c(OC)c21 (centres undefined),?,-4%,0%,-11,21%,i
CC(=O)O[C@H]1C(=O)[C@@]2(C)[C@H]([C@H](OC(=O)c3ccccc3)[C@]3(O)C[C@H](OC(=O)[C@H](O)C(NC(=O)c4ccccc4)c4ccccc4)C(C)=C1C3(C)C)[C@]1(OC(C)=O)CO[C@@H]1C[C@@H]2O (some centres undefined),?,0.065µM*,-14%,?,?,0.0092µM*
